This is an account of results in PubChem BioAssay.

Active and inactive are the calls of the source. Unless noted, no rule for the calls is given here.

Assay [1] relates to XIP peptide (Xip251-270) binding. The assay can be described thus: XIP fragment 251-270 binding compounds – biochemical, small-molecule microarray, fluorescence 635/667 nm, 0.1 µg/mL protein, primary screen (AID 1182). As to conditions: fluorescent protein binding, 635 nm, higher = more signal, called active from +8 up or from −8 down.
The next assay deals with XIP peptide (Xip251-270). The assay can be described thus: compounds binding XIP fragment 251-270 – biochemical, small-molecule microarray, fluorescence 635/667 nm, 0.5 µg/mL protein, primary screen (AID 1183). As to conditions: fluorescence 635 nm, higher = more signal.
The nature of assay [2]: blood-stage malaria parasite viability loss – strain 3D7, DAPI fluorescence, 100 nL, primary screen (AID 1184).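 Also: parasites grown inside human red blood cells in medium with human serum.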 Particulars: P. falciparum 3D7 growth, 3 d, higher = more signal.
The target in assay [3] is Homeobox protein Hox-A13 (Mus musculus) (UniProt Q62424). The assay can be described thus: disruptors of Hoxa13 oligonucleotide interaction – biochemical, fluorescence polarization, labeled oligonucleotide, primary screen (AID 1185). As to conditions: Hoxa13:DNA binding, 15 min, higher = more signal, called active from +8 up or from −8 down. Background: Polarisation of emitted light reports the rotation of a fluorescent probe.
Chain of Homeobox protein Hox-A13 (Mus musculus) (Q62424 whole entry, looked up): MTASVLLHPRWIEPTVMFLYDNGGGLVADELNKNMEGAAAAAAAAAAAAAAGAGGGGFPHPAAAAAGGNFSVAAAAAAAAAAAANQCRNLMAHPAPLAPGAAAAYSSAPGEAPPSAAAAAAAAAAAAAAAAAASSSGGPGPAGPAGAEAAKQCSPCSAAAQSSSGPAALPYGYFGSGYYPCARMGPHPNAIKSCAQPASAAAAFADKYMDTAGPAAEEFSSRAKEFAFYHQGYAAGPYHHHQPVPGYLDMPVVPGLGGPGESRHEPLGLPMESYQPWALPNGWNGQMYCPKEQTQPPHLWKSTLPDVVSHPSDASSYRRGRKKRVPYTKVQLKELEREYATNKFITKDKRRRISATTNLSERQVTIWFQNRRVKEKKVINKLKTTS

Assay [4] in a line: blockers of DNA damage checkpoint Chk1 activation – imaging, HeLa, hydroxyurea, phospho-Chk1 antibody, percent positive cells, primary screen (AID 1186). Particulars: hydroxyurea-induced phospho-Chk1 immunofluorescence imaging, higher = more signal.
Assay [5] is described as follows: blockers of DNA damage checkpoint Chk1 activation – imaging, HeLa, hydroxyurea, phospho-Chk1 nuclear intensity, primary screen (AID 1187). Particulars: hydroxyurea-induced phospho-Chk1 immunofluorescence imaging, higher = more signal.

`C=C(C(=O)CC[C@H](OC(=O)c1ccccc1-c1ccccc1C(=O)O)c1ccccc1OCCO)C(C)C`: the composite z-score in assay [1] was -0.0286 (inactive); in the assay with XIP peptide (Xip251-270), 0.7. In addition, the z-score is -2.47 in assay [2], -5.13 (inactive) in assay [3], -0.126 (inactive) in assay [4] and -0.0147 (inactive) in assay [5].

On to `Cc1ccc(S[C@]2(C(=O)NCc3ccccc3)CC(=O)N(Cc3cc(C(F)(F)F)cc(C(F)(F)F)c3)[C@@H]2c2ccc(CO)cc2I)cc1`, for which the composite z-score is 1.16 (inactive) in assay [1] and -0.474 with XIP peptide (Xip251-270). For the same compound, the z-score is -0.261 in assay [2], -1.82 (inactive) in assay [3], 0.0563 (inactive) in assay [4] and 0.249 (inactive) in assay [5].

Take `COC(=O)[C@@]1(Cc2ccc(F)cc2)[C@H]2c3cc(C(=O)N(C)C)n(Cc4c(CO)[nH]cc(C)c4=O)c3C[C@H]2CN1C(=O)c1ccccc1`: the composite z-score in assay [1] was 0.493 (inactive); in the assay with XIP peptide (Xip251-270), -0.0903. Further, the z-score in assay [2] was -1.81; in assay [3], -5.02 (inactive); in assay [4] it was 0.815 (inactive); in assay [5] it was 0.493 (inactive).

In the case of `CN1C(=O)C2C=CC(C(O)c3cc(C(F)(F)F)cc(C(F)(F)F)c3)N(Nc3ccccc3)C2C1=O` (stereo unspecified), the results for the composite z-score (in assay [1]; in the assay with XIP peptide (Xip251-270)) were 1.9 (inactive) and 0.128, respectively. For the same compound, the z-score was 1.08 in assay [2], -3.84 (inactive) in assay [3], -0.0145 (inactive) in assay [4] and 0.0934 (inactive) in assay [5].

As for `C=CCNC(=O)[C@@H]1[C@H]2C(=O)O[C@H](c3ccccc3)[C@H](c3ccccc3)N2[C@H](c2ccc(OCCO)cc2)[C@@]12C(=O)N(C(=O)OCCOC)c1ccc(C#CCCO)cc12`, the results for the composite z-score (in assay [1]; in the assay with XIP peptide (Xip251-270)) were 0.649 (inactive) and 0.69, respectively. In addition, the z-score in assay [2] was -1.56; in assay [3], -1.19 (inactive); in assay [4] it was -0.604 (inactive); in assay [5] it was -0.826 (inactive).

With `COC(=O)C(CC#Cc1ccc2c(c1)[C@]1(C(=O)N2)[C@H](C(=O)Nc2nc3ccccc3s2)[C@H]2C(=O)O[C@H](c3ccccc3)[C@H](c3ccccc3)N2[C@@H]1c1ccc(OCCO)cc1)C(=O)OC`, the composite z-score is 3.13 (inactive) in assay [1] and 0.771 in the assay with XIP peptide (Xip251-270). In addition, the z-score in assay [2] is -2.1; in assay [3] it was 0.713 (inactive); in assay [4] it was 0.0974 (inactive); in assay [5], 0.531 (inactive).

For `COc1ccc(CCNC(=O)[C@@]2(Cc3ccccc3I)c3ccccc3C(=O)N(Cc3ccccc3Cl)[C@H]2c2ccc(CO)cc2)cc1`, the composite z-score in assay [1] is 0.71 (inactive); with XIP peptide (Xip251-270), 0.765. Moreover, the z-score in assay [2] was -1.23; in assay [3], -3.36 (inactive); in assay [4], 0.207 (inactive); in assay [5], -0.304 (inactive).

With `COCCOC(=O)N1C(=O)[C@@]2(c3cc(C#CCCO)ccc31)[C@H](c1ccccc1OCCO)N1[C@H](c3ccccc3)[C@H](c3ccccc3)OC(=O)[C@H]1[C@@H]2C(=O)N1CCCCCCC1`, the values for the composite z-score (in assay [1]; in the assay on XIP peptide (Xip251-270)) were 0.783 (inactive) and 0.759, respectively. Moreover, the z-score in assay [2] was -2.25; in assay [3] it was 3.84 (inactive); in assay [4], -0.304 (inactive); in assay [5] it was -0.387 (inactive).

Regarding `[N-]=[N+]=Nc1ccccc1C[C@]1(C(=O)O)N=C(c2ccc(OCCCO)cc2)O[C@H]1c1ccccc1N=[N+]=[N-]`, the composite z-score in assay [1] is 0.466 (inactive); in the assay on XIP peptide (Xip251-270), 0.532. Besides, the z-score in assay [2] is -1.5; in assay [3], -4.13 (inactive); in assay [4], -0.281 (inactive); in assay [5], 0.0939 (inactive).

Turning to `COC(=O)C(CC#Cc1ccc2c(c1)[C@]1(C(=O)N2)[C@H](c2ccc(OCCO)cc2)N2[C@H](c3ccccc3)[C@H](c3ccccc3)OC(=O)[C@H]2[C@@H]1C(=O)N1CCN(c2ncccn2)CC1)C(=O)OC`, the results for the composite z-score (in assay [1]; in the assay with XIP peptide (Xip251-270)) were 0.398 (inactive) and 0.775, respectively. Further, the z-score in assay [2] was -2.2; in assay [3], 0.338 (inactive); in assay [4] it was -0.0604 (inactive); in assay [5], -0.282 (inactive).

`C=C(COC)/C(=C/C[C@@H](OC(=O)c1ccncc1)c1ccccc1OCCO)c1cc(C(=O)OC)ccc1OC`: the composite z-score in assay [1] is -0.115 (inactive); in the assay with XIP peptide (Xip251-270), -0.728. Further, the z-score is -2.97 in assay [2], -4.02 (inactive) in assay [3], 0.386 (inactive) in assay [4] and 0.77 (inactive) in assay [5].

Consider `O=C1C2C=CC(C(O)c3ccc4c(c3)OCO4)N(Nc3ccccc3)C2C(=O)N1c1ccccc1` (stereo unspecified), for which the composite z-score is 0.395 (inactive) in assay [1] and 0.795 with XIP peptide (Xip251-270). Besides, the z-score in assay [2] is -0.214; in assay [3], -1.49 (inactive); in assay [4], 0.104 (inactive); in assay [5] it was 0.614 (inactive).

`O=c1cccc(-c2ccco2)o1`: the composite z-score in assay [1] is -0.103 (inactive); with XIP peptide (Xip251-270) it was 0.337. The z-score was 2.05 in assay [2], -1.92 (inactive) in assay [3], 0.0593 (inactive) in assay [4] and -0.106 (inactive) in assay [5].

On to `CN1C(=O)[C@@]2(Cc3ccccc3)N=C(c3ccc(OCCCO)cc3)O[C@H]2c2ccccc21`, for which the composite z-score in assay [1] was 1.11 (inactive); in the assay with XIP peptide (Xip251-270) it was 0.687. Also, the z-score in assay [2] is -2.26; in assay [3], -4.01 (inactive); in assay [4], -0.632 (inactive); in assay [5], -0.864 (inactive).

`COCCOC(=O)N1C(=O)[C@@]2(c3ccccc31)[C@H](c1ccc(OCCO)cc1)N1[C@H](c3ccccc3)[C@H](c3ccccc3)OC(=O)[C@H]1[C@@H]2C(=O)N1CCCCCCC1`: the composite z-score was 8.16 (active) in assay [1] and 1.04 with XIP peptide (Xip251-270). Moreover, the z-score in assay [2] was -2.08; in assay [3] it was -15.8 (active); in assay [4], -0.17 (inactive); in assay [5], 0.128 (inactive).

As for `CCC(CC)C(O)C1C=CC2C(=O)N(c3ccccc3)C(=O)C2N1Nc1ccc([N+](=O)[O-])cc1` (stereo unspecified), the composite z-score in assay [1] was 0.39 (inactive); in the assay on XIP peptide (Xip251-270), 0.493. Moreover, the z-score was 1.38 in assay [2], -3.49 (inactive) in assay [3], -0.37 (inactive) in assay [4] and -1.56 (inactive) in assay [5].

On to `COCC(=C=CC[C@H](O)c1cccc(OCCO)c1)C[C@H](O)COCc1ccccc1`, for which the values for the composite z-score (in assay [1]; with XIP peptide (Xip251-270)) were 0.196 (inactive) and -0.524, respectively. In addition, the z-score is -1.88 in assay [2], -3.95 (inactive) in assay [3], -0.0978 (inactive) in assay [4] and 0.443 (inactive) in assay [5].

Take `CC(C)C[C@@H]1NC(=O)[C@@H]2C[C@H](C(=O)NCCCCCC[N+](C)(C)C)[C@H](c3cccc(OCCO)c3)N2C1=O`: the composite z-score in assay [1] is 0.753 (inactive); in the assay on XIP peptide (Xip251-270), 0.869. Moreover, the z-score is 0.169 in assay [2], -5.12 (inactive) in assay [3], -0.282 (inactive) in assay [4] and -0.178 (inactive) in assay [5].

On to `CC=CC(O)C1C=CC2C(=O)NC(=O)C2N1Nc1ccccn1` (stereo unspecified), for which the composite z-score was 2.39 (inactive) in assay [1] and 0.684 with XIP peptide (Xip251-270). Besides, the z-score is -0.0521 in assay [2], -1.1 (inactive) in assay [3], 0.517 (inactive) in assay [4] and 0.359 (inactive) in assay [5].

`C[C@]1(C(=O)NCC(F)(F)F)c2ccccc2C(=O)N(Cc2ccccc2)[C@H]1c1ccc(CO)cc1`: the composite z-score is 0.636 (inactive) in assay [1] and -0.0904 with XIP peptide (Xip251-270). Moreover, the z-score is 0.169 in assay [2], -4.07 (inactive) in assay [3], -0.301 (inactive) in assay [4] and -0.232 (inactive) in assay [5].

Regarding `CN(C)CCCC[C@@H]1NC(=O)[C@@H]2C[C@H](C(=O)O)[C@H](c3cccc(OCCO)c3)N2C1=O`, the composite z-score was 1.02 (inactive) in assay [1] and 0.0695 in the assay on XIP peptide (Xip251-270). The z-score in assay [2] was -0.286; in assay [3] it was -3.07 (inactive); in assay [4], 0.043 (inactive); in assay [5], 0.313 (inactive).

For the compound `C#C[C@@H](CC)O[Si](C#CCCCC#N)(C(C)C)C(C)C`, the composite z-score in assay [1] is 1.09 (inactive); in the assay on XIP peptide (Xip251-270), 0.261. Further, the z-score in assay [2] was -0.574; in assay [3], -1.27 (inactive); in assay [4], 0.33 (inactive); in assay [5], 0.0685 (inactive).

In the case of `Cc1ccc(F)cc1S(=O)(=O)N[C@@H]1CCN(Cc2cccc3[nH]ccc23)C1`, the composite z-score was -0.605 (inactive) in assay [1] and 0.578 in the assay on XIP peptide (Xip251-270). Besides, the z-score was -0.797 in assay [2], -3.62 (inactive) in assay [3], -0.561 (inactive) in assay [4] and -0.948 (inactive) in assay [5].

Consider `C=CCN1C(=O)[C@]2(O[C@H](CCO)[C@@H]([Si](C)(C)c3ccc(OC)cc3)[C@@H]2C)c2cc(N3C(=O)COc4ccccc43)ccc21`, for which the composite z-score was 0.879 (inactive) in assay [1] and 0.677 in the assay with XIP peptide (Xip251-270). The z-score is -2.85 in assay [2], -3.34 (inactive) in assay [3], -1.42 (inactive) in assay [4] and -1.34 (inactive) in assay [5].

As to `COc1ccc([Si](C)(C)[C@H]2[C@H](CC(=O)N3CCC[C@H]3CO)O[C@@]3(C(=O)N(Cc4ccc(N5CCC5=O)cc4)c4ccccc43)[C@@H]2C)cc1`, the composite z-score is 1.18 (inactive) in assay [1] and 0.709 in the assay on XIP peptide (Xip251-270). For the same compound, the z-score is -0.986 in assay [2], -3.74 (inactive) in assay [3], 0.312 (inactive) in assay [4] and -0.36 (inactive) in assay [5].

With `COCCOC(=O)N1C(=O)[C@@]2(c3cc(C#CC4(O)CCCCCC4)ccc31)[C@H](c1ccc(OCCO)cc1)N1[C@H](c3ccccc3)[C@H](c3ccccc3)OC(=O)[C@H]1[C@@H]2C(=O)Nc1nc2ccccc2s1`, the figures for the composite z-score (in assay [1]; in the assay with XIP peptide (Xip251-270)) were 0.284 (inactive) and 0.78, respectively. In addition, the z-score in assay [2] was -0.726; in assay [3], 1.07 (inactive); in assay [4], 0.218 (inactive); in assay [5], 0.561 (inactive).
